# TDP1 cell CPT = growth inhibition of DT40 Tdp1-/-;hTDP1 cells with camptothecin (screen for TDP1 inhibitors) | Potency, µM (series often up to 46.2 µM), for the others: top-dose activity change, negative = growth inhibition, actives largely listed as inhibitors | chicken DT40 Tdp1-/-;hTDP1 cells + 20 nM CPT, ATP luminescence, 48 h | 12% of 420,000 active; note: potency is the fitted concentration of half-maximal effect; nearly all actives have a fitted effect of over 55% in size
#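 Chicken DT40 Tdp1-/- cells complemented with human TDP1, 400 cells/well, exposed to compounds plus 20 nM camptothecin for at least 48 h at 37 C; viability read as ATP content by CellTiter-Glo luminescence.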
# IL1B secr inh = inhibitors of inflammasome signaling (IL-1 beta secretion). THP-1 LPS/ATP IL-1B secretion, AlphaLISA, 16 h; stronger effect = lower value. activity change, % at 57.5 µM. 4.7% of 360,000 active; in the data active = activity change below about -50%; inconclusive = mostly about -30% to -49%
#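 THP-1 cells pretreated 1 hr with compounds (up to 57.5 uM final), then stimulated with LPS (250 ng/mL final) plus ATP (1.25 mM final); secreted IL-1B measured by AlphaLISA after 16 hr, decreased signal indicating inhibition.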
# TDP1 cell noCPT = qHTS for Inhibitors of human tyrosyl-DNA phosphodiesterase 1 (TDP1): qHTS in cells in absence of CPT; DT40 Tdp1-/- hTDP1 cells, no CPT, ATP luminescence, 48 h; Potency, µM (titrated, usually from 46.2 µM), without a hit: at the highest dose activity change, negative = growth inhibition, most hits filed as inhibitors; 15% of 420,000 active; AID 686978, 2013; note: potency is the fitted concentration of half-maximal effect; nearly all actives have a fitted effect of over 55% in size
#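 Luminescent ATP content (CellTiter-Glo) served as the growth readout. Knockout chicken DT40 cells expressing human TDP1 were exposed to compounds without camptothecin for a minimum 48 hr at 37 °C.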
# HT1080NT lethal = kills 2HG-producing HT-1080-NT fibrosarcoma cells; Potency, µM (titrated, usually from 46.1 µM), for the others: top-dose activity, negative = less viability, hits mostly cytotoxic; 1.6% of 360,000 active; HT-1080-NT fibrosarcoma viability, CellTiter-Glo ATP luminescence, 48 h; AID 686970;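 note: NT is the 2HG producing partner of a matched IDH1 knockdown line; potency is the fitted concentration of half-maximal effect; 0% = DMSO-treated cells and -100% = media-only wells without cells; nearly all actives have a fitted effect of over 55% in size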
#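 Viability by CellTiter-Glo luminescence after 48 h compound exposure at 37C of HT-1080-NT cells (750/well, RPMI, 5% FBS). % activity scaled between DMSO wells and medium-only wells, then curve-fitted and categorized by curve class.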
# HT1080 IDH1KD tx = kills HT-1080 cells with IDH1 knockdown. HT-1080 IDH1 knockdown viability, ATP luminescence, 48 h. Potency, µM (highest dose often 46.1 µM), for inactives: at the highest dose activity, negative = toxicity, most hits filed as cytotoxic. 2% of 360,000 active;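 note: potency is the fitted concentration of half-maximal effect; 0% = DMSO wells and -100% = cell-free medium wells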
#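 HT-1080-IDH1KD cells (IDH1 knocked down), 750/well in RPMI with 5% FBS, treated with compound 48 h at 37 degrees C. Viability by CellTiter-Glo luminescence, normalised to DMSO and no-cell wells; concentration-response curves classed.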
# An asterisk follows results filed as active; u = inconclusive; x = not tested or not shown; [ ] = dose if it differs, or a comment. Most compounds without a hit are left out; they make up all but 19% or so of the library. Unless noted, calls come from the whole dose curve; as a rule, active = well fitted curve in the direction sought with a large enough effect; inconclusive = small, poorly fitted or top-dose-only effect, or another doubt; inactive = no such curve, though single readings can be large; an effect the other way counts as inactive or inconclusive. Unless noted, % is set by controls: 0 for no effect and ±100 for the full control effect.
SMILES,TDP1 cell CPT,IL1B secr inh,TDP1 cell noCPT,HT1080NT lethal,HT1080 IDH1KD tx
Cc1ccc2cc(CCNC(=O)c3cc4ccccc4o3)c(=O)[nH]c2c1C,u,-9,u,9%,-3%
O=C(NCCC1=CCCCC1)C1CCN(C(=O)c2ccc(Br)cc2)CC1,u,0,u,0%,1%
O=C(CN(Cc1ccc(F)cc1)S(=O)(=O)c1ccccc1)N1CCCCC1,u,-11,16µM*,0%,0%
Cc1nc([N+](=O)[O-])c(Br)n1CC(=O)c1ccccc1,18µM*,u,8.2µM*,u,u
Cc1ccc(CNC(=O)c2c(-c3ccc(F)cc3F)noc2C)o1,-25%,x,-26%,x,x
Cc1ccc(Nc2c(-c3ccsc3)nc3cccc(C)n23)cc1,16µM*,x,u,-28%,-23%
Cc1cnc(NC(=O)CN2CCN(c3ccccc3F)CC2)s1,u,7,-17%,15%,8%[9.24 µM]
O=C(O)c1ccc(-c2ccc(OS(=O)(=O)c3ccccc3F)cc2)cc1,-4%,-16,-8%,0%,-2%
CC(C)[C@@H]1Cc2[nH]n(C)c(=O)c2[C@H](c2ccc(Cl)cc2)O1,4%,-2,-9%,15%,4%
C/C=C/COc1nc2c(c(=O)n(C)c(=O)n2C)n1C,23µM*,-6,15µM*,17%,13%
CCOC(=O)c1c(-c2cc(OC)c(OC)c(OC)c2)csc1N,23µM*,25,u,-22%,u
Cc1cc2nc(C(C)(C)C)c(Cc3cccc(F)c3)n2c(C)c1Br,u,54,u,u,u
CCOC(=O)c1cnc2cc(Cl)c(OC)cc2c1NCC1CCCO1 (stereo not drawn),u,u,15µM*,-4%,-30%
COc1ccc(C(C(=O)NC(C)(C)C)N(C(=O)CCC(=O)Nc2cc(C)on2)c2cc(C)cc(C)c2)cc1 (stereo not drawn),u,-2,21µM*,-19%,-6%
COc1ccc(C)cc1S(=O)(=O)N1CCN(c2cccc(C(F)(F)F)c2)CC1,-25%,5,u,-24%,-3%
CCN(CC(=O)Nc1ccc(N2CCOCC2)cc1)C(=O)COc1ccccc1OC,8%,0,-2%,21%,-2%
CCCCCn1cc2c(c1-c1ccc(Br)cc1)c(=O)n(C)c(=O)n2C,18µM*,x,21µM*,x,x
O=S(=O)(NCc1nnc2ccccn12)c1ccc(F)cc1,0%,-9,-13%,-6%,-3%
Cc1ccc(C2CC(=O)Nc3cc4c(cc32)OCCO4)s1 (stereo not drawn),u,13,u,-27%,u
O=S(CC(O)c1ccccc1)c1ccccc1 (stereo not drawn),u,6,16µM*,-3%,0%
Cc1cc(C)cc(N2C(=O)C=CC2=O)c1,0.73µM*,-103*,0.82µM*,u,u
CC(NC(=O)c1ccc([N+](=O)[O-])o1)C12CC3CC(CC(C3)C1)C2 (stereo not drawn),u,-136*,u,18µM*,u
COc1cccc(Cn2c(=O)c(-c3cccs3)nc3cnc(OCc4ccccc4)nc32)c1,-2%,x,18%,x,x
CCCCC(=O)N(C)c1c(CC)nc2c(OCC(=O)c3ccc(Cl)cc3Cl)cccn12,23µM*,x,u,-18%,-12%
Cc1cccc(S(=O)Cc2ccc(C(=O)NC3CCCCCC3)o2)c1 (stereo not drawn),12µM*,x,u,x,x
SMILES,TDP1 cell CPT,IL1B secr inh,TDP1 cell noCPT,HT1080NT lethal,HT1080 IDH1KD tx
O=C(Cn1cnc([N+](=O)[O-])c1)Nc1cc(Oc2ccc(Cl)cc2Cl)cc([N+](=O)[O-])c1,16µM*,-58*,16µM*,21µM*,u
COc1ccc(N(C(=O)Cn2cnc3ccccc32)C(C(=O)NC2CCCCC2)c2ccccc2)cc1 (stereo not drawn),15µM*,-75*,u,u,-29%
CC(C)NC(=O)N1CC[C@@]2(CCCN(S(C)(=O)=O)C2)C1,7%,x,4%,x,x
CC(=O)OCC1OC(n2c(S)c(C#N)c(-c3ccccc3)c(C#N)c2=O)C(OC(C)=O)C(OC(C)=O)C1OC(C)=O (stereo not drawn),u,-15,u,-21%,u
COc1ccc(-c2nc3cnc(N4CCOCC4)nc3n(C3CC3)c2=O)cc1,12%,x,14%,x,x
COc1ccc(NC(=O)CN(C)C(=O)c2cn(-c3ccccc3)nc2-c2ccc(OC)cc2)cc1,u,-18,u,-2%,-15%
O=C(CN1Cc2ccccc2OC(c2ccccc2F)C1)NC(c1ccccn1)C(F)(F)F (stereo not drawn),-5%[9.04 µM],x,u,x,x
COc1cc(C2C(C(=O)Nc3ccc(C)cc3C)=C(C)Nc3nc(SCc4ccccc4)nn32)cc(OC)c1OC (stereo not drawn),21µM*,x,23µM*,x,x
CCN1C(=O)/C(=C\c2ccc(F)cc2)N=C1SCC(=O)NCc1ccco1,-2%,0,0%,0%,-6%
CNc1cncc(-c2cccc(O)c2)n1,u,0,-23%,-5%,6%
O=C(/C(N=Nc1cccc(C(F)(F)F)c1)=C(/O)c1cccs1)C(F)(F)F,u,-62*,21µM*,u,21µM*
Cc1cc(=O)oc2cc(OCC(=O)Nc3ccc(F)cc3F)ccc12,-14%,-12,-11%,10%,22%
Cc1ccc(C)c(S(=O)(=O)Nc2ccccc2C(=O)Nc2cc(C)on2)c1,16µM*,34,u,u,u
COc1ccc(-c2ccc(-c3cc(=O)oc4c(C(C)C)ccc(C)c34)cc2)cc1,23µM*,41,21µM*,4%,2%
CCc1ccccc1N(C1=NCCCS1)S(=O)(=O)c1ccc(C(C)(C)C)cc1,u,-4,u,-3%,-16%
Cc1ccnc(N2CCN(C(=O)CSc3nc4ccccc4nc3N3CCC(C)CC3)CC2)c1,u,11,u,-4%,-3%
Cc1cc2cc(CNC(=O)CC(C)C)ccc2n1C,-7%,-15,1%,-3%,15%
Cc1nc(-c2ccc(Cl)cc2)sc1CCNC(=O)C(=O)Nc1ccccc1C#N,-15%,x,-26%,x,x

# Screening data (PubChem)
